{"source": "PubChem BioAssay AID504444", "about": "(National Center for Advancing Translational Sciences (NCATS), 2011)", "note": "The campaign covered roughly 360,000 compounds. About 7,500 (2.1%) were called active. Not shown: some 20% with an inconclusive outcome. Only a selection was taken, and actives are over-represented in it overall. Unmarked numbers belong to inactive results. Calls follow the shape of the dose curve; as a rule, active = well fitted inhibition curve with a large enough effect; inconclusive = small, poorly fitted or top-dose-only effect, or effect the other way; inactive = flat fitted curve, though single readings scatter. % is scaled to controls: 0 for no effect and ±100 for the full control effect; potency is read from the fitted curve at half-maximal effect."}
{"assay": "Nrf2 qHTS screen for inhibitors; also: nearly all actives have a fitted effect of over 60% in size", "details": "A549 ARE-Fluc reporter, luciferase luminescence, 18-24 h; series mostly up to 46 µM; activity change, negative = inhibition: at the top concentration", "from_the_text": "NIH Molecular Libraries Probe Production Network [MLPCN]\nNIH Chemical Genomics Center [NCGC]\nAssay Provider: Shyam Biswal, Johns Hopkins University\nNrf2 is a transcription factor that maintains cellular redox homoestasis and protects cells from xenobiotics. Nrf2 binds to the antioxidant response element (ARE) to induce gene expression of a broad spectrum of genes that encode for antioxidants. […] Finding a small molecule that act as an inhibitor of Nrf2 function would represent a novel therapeutic target that could lead to improvement in survival of patients undergoing chemo- and/or radio- therapy.\nThis is the Nrf2 activity measured in the luminescent read.\n1. Shibata, T., et al., Genetic Alteration of Keap1 Confers Constitutive Nrf2 Activation and Resistance to Chemotherapy in Gallbladder Cancer. Gastroenterology, 2008.\n2. Sjoblom, T., et al., The consensus coding sequences of human breast and colorectal cancers. Science, 2006. 314(5797): p. 268-74.\nNCGC Assay Protocol Summary:\nA concentration-response assay was performed with A549 ARE_Fluc cells which are suspended in 5% FBS OPTI-MEM. Five uL were dispensed into 1536-well white TC-treated plate using the Kalypsys dispenser to achieve a density of 5000 cells/well in all columns except column 1. The plate is incubated at 37deg C at 5% CO2 for 2 hours before 23 nL of compounds are added with the Kalypsys pin tool equipped with a 1,536-pin array containing 10-nL slotted pins (FP1S10, 0.457-mm diameter, 50.8 mm long; V&P Scientific). The control compounds Budesonide and Staurosporine are both added at a concentration of 2mM and Budesonide is also added as a 1:10 titration, starting at 200uM, to achieve dose-response. After an 18-24 hour incubation at 37deg C at 5% CO2, 5ul of medium is added to column 1. Afterwards 1ul of 5x of CellTiter-Fluor (Promega) is added to every well. The plate is then incubated at 37deg C at 5% CO2 for 30 minutes before they are read on the ViewLux (Perkin Elmer) for a fluorescent read Ex=405(10)/Em=525(10) for a 3 second exposure, 2x binning, and high gain. Then 3 uL of 3x BugLite is dispensed into all wells and the plate is incubated at ambient room temperature for 15 minutes. Afterwards another ViewLux read is performed using the clear filter to get a luminescent read with the settings of 40 second exposure, 2x binning, and high gain. Cytotoxicity is assessed through the first fluorescent read and then biochemical activity against Nrf2 is measured in the luminescent read.", "units": {"activity change, negative = inhibition": "%"}}
{"smiles": "CCC(CO)Oc1cc(NCc2ccccc2)c2ncn(C3CCCC3)c2c1", "note": "(stereo not given)", "activity change, negative = inhibition": -19}
{"smiles": "CC(=O)Nc1ccc(-c2csc(NC(=O)Nc3ccccc3)n2)cc1", "Potency": "16.4 µM (active)"}
{"smiles": "CNC(=O)c1ccsc1NC(=O)c1ccc(S(=O)(=O)N2CCc3ccccc32)cc1", "Potency": "16.4 µM (active)"}
{"smiles": "CC[C@]12c3[nH]c4ccc(Cl)cc4c3CCN1C(=O)[C@@H](CC(=O)NCCCOC)C[C@@H]2C(=O)N1CCN(C(=O)c2ccco2)CC1", "activity change, negative = inhibition": 3.05}
{"smiles": "CCOc1ccc(CNC(=O)C2CCCN(S(=O)(=O)N(CC)c3ccc(OCC)cc3)C2)cc1", "note": "(stereo not given)", "Potency": "16.4 µM (active)"}
{"smiles": "O=C(NC1CCCC1)C(=O)c1c[nH]c2ccccc12", "activity change, negative = inhibition": 19.9}
{"smiles": "Cc1cccc(C)c1OC(=O)CSc1nnc(-c2ccccc2)o1", "activity change, negative = inhibition": -3.7}
{"smiles": "CCCc1ccc(-c2c(C)sc(NC(=O)c3ccnn3C)c2C#N)cc1", "Potency": "13 µM (active)"}
{"smiles": "CCOc1ccc2oc(=O)cc(CN3CCN(C(=O)c4ccc(F)cc4)CC3)c2c1", "activity change, negative = inhibition": 11.7}
{"smiles": "CCOc1cc(C2C(C(=O)OC)=C(C)NC3=C2C(=O)c2ccccc23)ccc1O", "note": "(stereo not given)", "activity change, negative = inhibition": 8.61}
{"smiles": "CCCn1c2ccccc2c2cnn(CC(=O)N(CC)c3cc(C)ccc3C)c(=O)c21", "activity change, negative = inhibition": -4.38}
{"smiles": "Cc1ccc(-n2c(SCC(=O)N3c4ccccc4Sc4ccccc43)nnc2-c2ccncc2)cc1", "activity change, negative = inhibition": 4.11}
{"smiles": "CC(=O)c1ccc(-c2nnc(CCC(=O)N(C)Cc3cnc4ccccn34)o2)s1", "activity change, negative = inhibition": 26.1}
{"smiles": "COc1ccccc1CNC(=O)c1ccc(CS(=O)c2ccccc2Cl)o1", "note": "(stereo not given)", "activity change, negative = inhibition": -25.7}
{"smiles": "O=C1CC(c2nnc(Cc3ccc(Cl)cc3)o2)CN1c1ccccc1", "note": "(stereo not given)", "activity change, negative = inhibition": -22.2}
{"smiles": "CCOC(=O)CN/C=C(\\C#N)c1ccc(F)cc1", "activity change, negative = inhibition": 0.372}
{"smiles": "O=C(Nn1c(-c2ccccc2)nc2ccccc2c1=O)c1ccc([N+](=O)[O-])cc1", "activity change, negative = inhibition": -12.6}
{"smiles": "FC(F)(F)c1cc(Nc2nc3ccccc3c3nncn23)ccc1Cl", "activity change, negative = inhibition": -2.38}
{"smiles": "CN(Cc1ccccc1)C(=O)c1ccc(COc2ccccc2)cc1", "activity change, negative = inhibition": 1.07}
{"smiles": "COCCn1c(SCC(=O)N2CCCCCC2)nc2c(c1=O)SCC2", "activity change, negative = inhibition": 2.1}
{"smiles": "COc1ccc(NS(=O)(=O)c2cc(C(=O)Nc3ccccc3C(=O)O)ccc2C)cc1", "activity change, negative = inhibition": 12.1}
{"smiles": "CN(C)S(=O)(=O)c1ccc(Oc2ccc(S(=O)(=O)N(C)C)cc2)cc1", "Potency": "13 µM (active)"}
{"smiles": "Cc1cc2nnc(SCC(=O)N3CCN(c4ccccc4)CC3)n2c(N)n1", "activity change, negative = inhibition": 10.4}
{"smiles": "Cc1cc(C)n(-c2c(F)c(F)c(COC(=O)c3ccccc3)c(F)c2F)n1", "activity change, negative = inhibition": 5.92}
{"smiles": "S=C(Nc1cccc(Cl)c1)Nc1ccc2c(c1)OCCO2", "activity change, negative = inhibition": 2.75}
